Screening data as filed in PubChem.
AGP1-GFP MLPCN – modulators of AGP1-GFP expression in yeast TOR pathway, primary screen, cell-based, multiplex flow cytometry, S. cerevisiae, MLPCN library; 3 h; GFP as percent of DMSO wells; AID 2066, 2009; actives 0.02% (n = 320,000); GFP response vs DMSO, % at 10 µM;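 active = GFP response relative to DMSO above a set limit, near screen average plus 3 SD, cut at about 150% in these data; inconclusive = fewer than 70 cells counted for the yeast strain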;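 also: median GFP channel fluorescence of the gated AGP1 strain per well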
LAP4 TOR yeast – modulators of LAP4-GFP expression in yeast, primary screen, S. cerevisiae, multiplex flow cytometry, MLPCN library; 3 h; median GFP as percent of DMSO wells; GFP response vs DMSO, % at 10 µM; actives 0.34% (n = 320,000); AID 2023, 2009;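 active = GFP response vs DMSO above a set limit, about the screen mean plus 3 SD, cut at about 150% in these data; inconclusive = under 70 cell events counted for the yeast strain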
MEP2-GFP yeast – modulators of MEP2-GFP levels in yeast, primary screen, S. cerevisiae, multiplex flow cytometry, MLPCN library; S. cerevisiae MEP2-GFP strain, 3 h; 100% = DMSO control level; AID 2016, 2009; GFP response vs DMSO, % at 10 µM; actives 0.51% (n = 330,000);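 active = GFP response versus DMSO above a set limit, roughly screen mean plus 3 SD, cut at about 180% in these data; inconclusive = fewer than 70 cells counted for a yeast strain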;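 also: median GFP fluorescence of the barcode-gated MEP2-GFP cells per well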
CIT2 TOR yeast – modulators of CIT2-GFP expression in yeast, primary screen, S. cerevisiae, GFP fusion, multiplex flow cytometry, MLPCN library; actives 0.065% (n = 320,000); GFP response vs DMSO, % at 10 µM; S. cerevisiae CIT2-GFP strain, 3 h; 100 means same as DMSO wells;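 active = GFP response relative to DMSO above a set limit, near the screen mean plus 3 SD, cut at about 150% in these data; inconclusive = Fewer than 70 cells measured for a yeast strain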;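 also: ratio of well median GFP fluorescence to mean of DMSO wells on the plate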
RPL19A TOR yeast – RPL19A-GFP expression modulators in yeast, primary screen, cell-based, S. cerevisiae, multiplex flow cytometry, MLPCN; percent response vs DMSO, % at 10 µM; S. cerevisiae RPL19A-GFP strain, 3 h; stronger effect = lower value; actives 0.3% (n = 330,000);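 active = percent response vs DMSO below 50%; inconclusive = fewer than 70 events counted for the yeast strain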;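 also: median channel GFP fluorescence of the barcoded RPL19A-GFP strain; ratio of sample median GFP to plate DMSO average so 100% = DMSO; lower means less RPL19A-GFP as with rapamycin TOR inhibition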
LAP4 cherry2 – LAP4-GFP expression modulators in yeast, confirmation, cell-based, second cherry pick, flow cytometry; AID 2621, 2010; actives 20% (n = 590); GFP response vs DMSO, % at 10 µM; S. cerevisiae LAP4-GFP strain, 3 h; shares compounds with LAP4 TOR yeast;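 active = GFP signal as percent of the solvent control above about 150%, meaning raised reporter expression, limit read from the data; inconclusive = fewer than 70 cells counted in the well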;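 also: ratio of well median GFP fluorescence to plate DMSO mean so 100% = DMSO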
MEP2 cherry2 – modulators of MEP2-GFP levels in yeast, confirmation, S. cerevisiae, flow cytometry GFP, second cherry picks; shares compounds with LAP4 TOR yeast; S. cerevisiae MEP2-GFP strain, 3 h; GFP response vs DMSO, % at 10 µM; actives 10% (n = 590);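 active = GFP signal above 150% of the solvent control wells, that is a rise of more than half; inconclusive = fewer than 70 yeast cells counted in the well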;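 also: median channel GFP fluorescence of all gated yeast cells per well; ratio of median GFP to plate DMSO average so 100% = DMSO level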
RPL19A-GFP pick2 – RPL19A-GFP modulators in TOR pathway yeast, confirmation, cell-based, S. cerevisiae, flow cytometry, second cherry pick; shares compounds with LAP4 TOR yeast; S. cerevisiae RPL19A-GFP strain, 3 h; stronger effect = lower value; 100% means same as DMSO wells; GFP response vs DMSO, % at 10 µM; actives 3% (n = 590); AID 2623, 2010;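 active = under 65% GFP response relative to DMSO; inconclusive = yeast strain with under 70 measured events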;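 also: median GFP channel fluorescence per well over the all cells gate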
CIT2-GFP pick2 – modulators of CIT2-GFP expression in yeast, confirmation, flow cytometry, second cherry pick, single plex; shares compounds with LAP4 TOR yeast; S. cerevisiae CIT2-GFP strain, 3 h; DMSO control wells read 100%; GFP response vs DMSO, % at 10 µM; actives 8% (n = 590);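 active = GFP response vs DMSO above about 150%, limit read from the data; inconclusive = fewer than 70 events counted for a yeast strain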;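 also: median green fluorescence per well over all gated yeast cells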
AGP1 GFP CP2 – AGP1-GFP expression modulators, hit retest, confirmation, cell-based, flow cytometry, S. cerevisiae, cherry pick set 2; shares compounds with LAP4 TOR yeast; percent response vs DMSO, % at 10 µM; S. cerevisiae AGP1-GFP strain, 3 h; 590 tested, under 10 active;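 active = over 150 percent of DMSO response; inconclusive = yeast strain measured with under 70 events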;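 also: median GFP channel fluorescence over all cells without mother daughter split; sample median GFP divided by mean DMSO control so 100% equals DMSO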
Yeast autofluor – compound autofluorescence in yeast s288c, dose response, artefact control for yeast TOR pathway GFP screen, s288c strain; shares compounds with LAP4 TOR yeast; S. cerevisiae s288c, 520 nm autofluorescence, flow cytometry, 3 h; stronger effect = higher value; zero means same as solvent-only cells; fluorescence change (kMESF span) at 33 µM; 610 tested, under 10 active;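 active = fluorescence span over the dose series, or activity score, above about 33, limit read from the data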
* hit, by the source's call; ? = inconclusive; . = no result given; ! = not active in a repeat; [ ] = dose if it differs, or a comment. An excerpt weighted towards active compounds, which were near 0.92% of everything screened.

SMILES | AGP1-GFP MLPCN | LAP4 TOR yeast | MEP2-GFP yeast | CIT2 TOR yeast | RPL19A TOR yeast | others
CC(C)(CN)CC(=O)O | 105 | 105 | 101 | 110 | 98
Cc1c(C=C2C(=O)N(C)C(=S)N(C)C2=O)c2ccccc2n1CC(=O)NCC1CCCO1 (centres undefined) | 94 | 71 | 99 | 94 | 106
O=c1[nH]c(=S)n(-c2ccccc2)c(O)c1/C=N/N1CCOCC1 | 110 | 119 | 153 | 151* | 124
O=C1NC(=O)N(Cc2ccc(F)cc2)C(=O)/C1=C/c1cccs1 | 91 | 170* | 99 | 76 | 88 | LAP4 cherry2=196*;MEP2 cherry2=133;RPL19A-GFP pick2=76;CIT2-GFP pick2=79;AGP1 GFP CP2=81;Yeast autofluor=0.1
CNC(=O)Nc1ccc(C(=O)N/N=C\C23CC[C@@H](O)CC2(O)CC[C@@H]2[C@@H]3CCC3(C)C(C4=CC(=O)OC4)CCC23O)cc1 (some centres undefined) | 19 | 92 | 200*[may fluoresce violet] | ? | 45*[may fluoresce violet]
CCn1nc(-c2ccccc2)nc2c(=O)n(C)c(=O)nc1-2 | 111 | 229* | 122 | 61 | 126
Cc1ccsc1/C=C1\C(=O)NC(=S)N(C)C1=O | 56 | 52 | 87 | 90 | 55 | LAP4 cherry2=103;MEP2 cherry2=128;RPL19A-GFP pick2=67;CIT2-GFP pick2=79;AGP1 GFP CP2=64;Yeast autofluor=-1.4
CCCC[C@@H](C)C[C@@H](C)C(=O)N(C)[C@@H](CC(C)C)C(=O)N[C@H](C(=O)N(C)[C@H](C(=O)N1C[C@@H](O)C[C@H]1C(=O)N1C(=O)C=C[C@@H]1C)C(C)C)C(C)OC(C)=O (some centres undefined) | 106 | 109 | 103 | 92 | 104
COCCNC(=O)CN1C(=O)C(C)N=C(c2ccccc2)c2cc(Cl)ccc21 (centres undefined) | 20 | 81 | 196*[may fluoresce violet] | ? | 59
CC(C)CCNC(=O)CN1C(=O)CN=C(c2ccccc2)c2ccccc21 | 107 | 108 | 102 | 103 | 100
CCCCCCCCn1sccc1=O | 72 | 207* | 98 | 86 | 88 | LAP4 cherry2=180*;MEP2 cherry2=185*;RPL19A-GFP pick2=85;CIT2-GFP pick2=174*;AGP1 GFP CP2=87;Yeast autofluor=1.6
N=Cc1c(O)n(-c2ccccc2)c(=O)n(-c2ccccc2)c1=O | 17 | 94 | 216*[may fluoresce violet] | ? | 81
CN1C(=O)/C(=C/c2ccc(Cl)s2)C(=O)NC1=S | 70 | 118 | 85 | 92 | 100
CC12CC[C@H]3[C@@H](CCC4(O)C[C@H](O)CCC34/C=N/NC(=O)c3ccccc3[N+](=O)[O-])C1(O)CCC2C1=CC(=O)OC1 (some centres undefined) | 104 | . | 106 | 100 | 96
Cc1n[nH]c(C)c1CCN | ? | 66 | 235*[may fluoresce violet] | ? | 60
COc1ccc(CCNCc2ccccc2)cc1 | ? | 67 | 230*[may fluoresce violet] | ? | 60
CC(=O)c1cc(C#N)c(N2CCN(C)CC2)nc1C | 100 | 111 | 110 | 97 | 97
O=C1C(Cc2cnc[nH]2)NC(=S)N1c1ccccc1 (centres undefined) | 99 | 95 | 113 | 100 | 104
CCN(CC)c1ccc(C=C2C(=O)NC(=S)NC2=O)cc1 | 92 | 212* | 98 | 68 | 89
O=c1ccc2cc(OC3O[C@H](CO)[C@@H](O)[C@H](O)[C@H]3O)c(O)cc2o1 (some centres undefined) | ? | 94 | 208*[may fluoresce violet] | ? | 41*[may fluoresce violet]
O=C1C(=O)c2ccccc2-c2ccccc21 | 77 | 105 | 99 | 81 | 95 | Yeast autofluor=2.1
CC[C@@H]1C(=O)OC[C@@H]1Cc1cncn1C | ? | 107 | 404*![may fluoresce violet] | ? | 43*![may fluoresce violet]
COC(=O)C1=C(c2ccc(F)cc2OCc2ccccc2)C[C@@H]2CC[C@H]1N2C(=O)NCCCc1ccccc1 | 97 | 106 | 89 | 103 | 94
CCN(CC)S(=O)(=O)c1ccc(C)c(NCC(=O)Nc2ccc(C#N)c(Cl)c2)c1 | 103 | 94 | 101 | 108 | 100
CCCCCCCCc1ccc(O)cc1 | 97 | 111 | 99 | 89 | 98
SMILES | AGP1-GFP MLPCN | LAP4 TOR yeast | MEP2-GFP yeast | CIT2 TOR yeast | RPL19A TOR yeast | others
O=C1NC(=O)C(=Cc2ccc(-c3ccc(Cl)cc3)o2)C(=O)N1 | 66 | 263* | 90 | 57 | 71 | LAP4 cherry2=198*;MEP2 cherry2=123;RPL19A-GFP pick2=84;CIT2-GFP pick2=103;AGP1 GFP CP2=89;Yeast autofluor=0.5
CC[C@@H]1C(=O)OC[C@@H]1Cc1cncn1C | 95 | 111 | 100 | 89 | 106
Cc1ccc(OCC(=O)N2CCN(Cc3cccnc3)CC2)cc1 | 101 | 101 | 111 | 116 | 102
Cc1ccc(N2C(=O)/C(=C/c3ccc(CN(CCC#N)S(C)(=O)=O)o3)C(=O)NC2=S)cc1C | 23 | 97 | 198*[may fluoresce violet] | ? | 64
O=C1NC(=O)C(=Cc2ccc(-c3ccc(S(=O)(=O)N4CCOCC4)cc3)o2)C(=O)N1 | 89 | 108 | 91 | 72 | 96
Nc1c(C(=O)NCC2CCCO2)c2nc3ccccc3nc2n1Cc1ccco1 (centres undefined) | 18 | 99 | 518*[may fluoresce violet] | ? | 97
